Results reported in PubChem BioAssay (Tox21).
Values joined by “and” are separate entries in the source; they are usually repeats but may differ in a detail not shown here. Identical values can stand only once. Inconclusive results are not listed. Where a call stands in place of a potency, no number is given. Values without a mark were called inactive. Active and inactive are the calls of the source. Calls come from the whole dose curve; as a rule, active = well fitted activation curve with a large enough effect in the signal ratio in the repeat runs (not every such curve was filed as active); inconclusive = weak or mixed curves, or effect the other way; inactive = no such curve, though single readings can be large or run the other way; the % refers to the signal ratio.

Experiment: qHTS assay for small molecule agonists of the antioxidant response element (ARE) signaling pathway (AID 743202)
Settings: HepG2 ARE-bla reporter, beta-lactamase FRET, 16 h; series mostly up to 73.3 µM
Excerpt: U.S. Tox21 Program National Center for Advancing Translational Sciences [NCATS] NIH Chemical Genomics Center [NCGC] U.S. Environmental Protection Agency [EPA] National Institutes of Environmental Health Sciences [NIEHS] National Toxicology Program [NTP] U.S. Food and Drug Administration [FDA] Tox21 Assay Overview: Oxidative stress has been implicated in the pathogenesis of a variety of diseases ranging from cancer to neurodegeneration. The antioxidant response element (ARE) signaling pathway plays an important role in the amelioration of oxidative stress. The CellSensor ARE-bla HepG2 cell line (Invitrogen) can be used for analyzing the Nrf2/antioxidant response signaling pathway. Nrf2 (NF-E2-related factor 2) and Nrf1 are transcription factors that bind to AREs and activate these genes. The CellSensor ARE-bla Hep G2 cell line contains a beta-lactamase reporter gene under control of the Antioxidant Response Element (ARE) stably integrated into HepG2 cells. The activation of the report gene under culture conditions can be detected by fluorescence intensity. This cell line has been used to screen the Tox21 10K compound library to identify agonists that induce oxidative stress.
Tox21 Assay Protocol Summary: The ARE-bla cells were dispensed at 2,000 cells/5 ul/well in 1536-well black wall/clear bottom plates using a Multidrop dispenser. After the assay plates were incubated at a 37 C/5% CO2 incubator for 5 hours, 23 nL of compounds dissolved in DMSO, positive controls or DMSO only was transferred to the assay plate by a pin tool. The plates were incubated at 37 C for 16 hours. After 1 uL of LiveBLAzer B/G FRET substrate was added using a Flying Reagent Dispenser, the plates were incubated at room temperature for 2 hours, and fluorescence intensity was measured by an Envision plate reader.
Potency is the fitted concentration of half-maximal effect.

Structure (SMILES) | Potency | activation
COc1ccc2c(c1)c(CC(=O)OCC(=O)O)c(C)n2C(=O)c1ccc(Cl)cc1 | inactive | 
CO[C@]12C[C@@H](COC(=O)c3cncc(Br)c3)CN(C)[C@@H]1Cc1cn(C)c3cccc2c13 | inactive | 
CN(C(=O)c1c(O)c2ccccc2n(C)c1=O)c1ccccc1 | inactive | 
O=c1cc(CO)occ1O | inactive | 
C=CCS(=O)(=O)O | inactive | 
c1ccc(CC2=NCCN2)cc1 | inactive | 
CCCN1CCCC[C@H]1C(=O)Nc1c(C)cccc1C | inactive | 
Cc1c(O)cccc1O | inactive | 
COC(=O)c1ccc(C)cc1C1=NC(C)(C(C)C)C(=O)N1 (stereo not given) | inactive | 
N=c1nc(N2CCCCC2)cc(N)n1O | inactive | 
COC(C)(C)CCCC(C)CC=O (stereo not given) | inactive | 
CCOC(=O)CCC(C)=O | inactive | 
CCOc1ccc(C(=O)OCCN(CC)CC)cc1 | inactive | 
COc1c(N2C[C@@H]3CCCN[C@@H]3C2)c(F)cc2c(=O)c(C(=O)O)cn(C3CC3)c12 | inactive | 
Nc1ccc(S(=O)(=O)Nc2ccnn2-c2ccccc2)cc1 | inactive | 
C=COCC1CCC(CO)CC1 (stereo not given) | inactive | 
Nc1cc(=O)[nH]c(N)n1 | inactive | 
CCC(C)S (stereo not given) |  | 1.05% [at 3.74 µM]
O=C(O)CN(CCOCCOCCN(CC(=O)O)CC(=O)O)CC(=O)O |  | 8.1% [at 0.756 µM]
O=C1OC(=O)C2CCCCC12 (stereo not given) | inactive | 

Structure (SMILES) | Potency | activation
NC(=O)Nc1ccccc1 | inactive | 
Cn1c(N)c(N=O)c(=O)n(C)c1=O | inactive | 
CC(C)(C)c1ccc(O)c(O)c1 | 28.2 µM (active) and 24.3 µM (active) | 
CN(C)CCCN1c2ccccc2CCc2ccc(Cl)cc21 | inactive | 
NS(=O)(=O)c1ccccc1Cl | inactive | 
CCOC(=O)Nc1ccc(NCc2ccc(F)cc2)nc1N | inactive | 
Cc1cc(O)cc2c1O[C@](C)(CCC[C@H](C)CCC[C@H](C)CCCC(C)C)CC2 | inactive | 
CC(C)c1cc2c(cc1S(=O)(=O)O)[C@@]1(C)CCC[C@@](C)(C(=O)O)[C@@H]1CC2 | inactive | 
O=C1CCCC(=O)C1 | inactive | 
NS(=O)(=O)c1cc(C(=O)NN2C[C@H]3[C@H]4CCC(C4)[C@H]3C2)ccc1Cl | inactive | 
O=C(O)CNC(=O)c1ccc([N+](=O)[O-])cc1 | inactive | 
O=S(O)CO | inactive | 
CCOC(=O)c1cccc(N)c1 | inactive | 
CCc1ccc(O)c(OC)c1 | inactive | 
CC(C)(c1ccc(O)cc1)c1ccc(O)cc1 | 27 µM (active) and 17.5 µM (active) | 
OCCCC1CCCCC1 | inactive | 
ClC(Cl)(Br)Br | inactive | 
NC(=O)c1ccc(N)cc1 | inactive | 
Cc1c(NC(C)C)c(=O)n(-c2ccccc2)n1C | inactive | 
Cc1cccn2c(=O)c(-c3nnn[nH]3)cnc12 | inactive | 
